Outcome and AC50 data for 14 compounds are collected here from PubChem BioAssay (EPA / NIEHS).

Inconclusive results are not listed. Active and inactive are the calls of the source. Rule for the calls, unless noted: active = hit-call score of the fitted dose curve at least 0.9, where 1 is the maximum; inconclusive = response in the unintended direction; inactive = score below 0.9.

Test [1] deals with Glucocorticoid receptor (Homo sapiens) (UniProt P04150). Nature of the test: NVS_NR_hGR: NovaScreen (NVS) Nuclear Receptor Binding Assay for human Glucocorticoid Receptor (GR) (AID 2283363).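 For AC50: activity is loss of specific radioligand binding signal relative to DMSO.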 The method in brief:
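Single-readout cell-free binding: radioligand plus extracted receptor, 16-hour dosing, filter radiodetection; 25 uM duplicate primary, concentration series secondary.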

Test [2] deals with Peroxisome proliferator-activated receptor gamma (Homo sapiens) (UniProt P37231). Description: NVS_NR_hPPARg: NovaScreen (NVS) Nuclear Receptor Binding Assay for human Peroxisome Proliferator-activated Receptor gamma (PPARg) (AID 2283370). In short, it runs like this: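 Chemicals were tested first in duplicate at 25 uM, then in concentration series if active. Binding to cell-free PPARg protein was measured by fluorescence polarization after 2 h, with loss of signal scored against DMSO.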
Chain of Peroxisome proliferator-activated receptor gamma (Homo sapiens) (P37231 whole entry, looked up): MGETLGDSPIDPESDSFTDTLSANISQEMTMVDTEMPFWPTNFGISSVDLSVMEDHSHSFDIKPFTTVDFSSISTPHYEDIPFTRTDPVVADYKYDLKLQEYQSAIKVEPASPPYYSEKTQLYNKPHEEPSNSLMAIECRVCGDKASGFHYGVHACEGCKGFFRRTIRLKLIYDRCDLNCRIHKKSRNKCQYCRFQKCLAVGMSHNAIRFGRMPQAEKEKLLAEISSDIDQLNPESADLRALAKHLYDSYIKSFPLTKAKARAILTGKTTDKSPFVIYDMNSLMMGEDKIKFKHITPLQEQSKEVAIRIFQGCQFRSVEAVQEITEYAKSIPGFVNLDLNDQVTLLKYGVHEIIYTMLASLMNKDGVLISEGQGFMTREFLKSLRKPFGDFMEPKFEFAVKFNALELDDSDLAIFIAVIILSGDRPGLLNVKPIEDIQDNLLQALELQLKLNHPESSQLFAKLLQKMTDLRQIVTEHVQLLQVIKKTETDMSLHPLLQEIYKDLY

Test [3] deals with human Norepinephrine Transporter (NET), SLC6A2 (gene 6530) (UniProt P23975). Nature of the test: NVS_TR_hNET: NovaScreen (NVS) Transporter Assay for human Norepinephrine Transporter (NET) (AID 2283377).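 For AC50: displacement of radioligand from human NET seen as loss of scintillation signal.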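 Note: cell-free membrane protein extracted from CHO cells expressing human NET.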 The method in brief:
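In this cell-free binding screen, chemicals at 25 uM (duplicate) compete with a radioligand for CHO-derived human NET over 1 hour, with filter-based radiodetection.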

The target in test [4] is Estrogen receptor (Homo sapiens) (UniProt P03372). Nature of the test: OT_ERa_GFPERaERE_0120: Odyssey Thera (OT) 2-hour HeLa Transcription Induction Assay for Estrogen Receptor (AID 2283382). The method in brief: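 Two-hour compound treatment of HeLa cells preceded microscopy imaging of an inducible fluorescent reporter. Image-based quantification gave one endpoint, analysed for signal increase relative to DMSO controls.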
Chain of Estrogen receptor (Homo sapiens) (P03372 whole entry, looked up): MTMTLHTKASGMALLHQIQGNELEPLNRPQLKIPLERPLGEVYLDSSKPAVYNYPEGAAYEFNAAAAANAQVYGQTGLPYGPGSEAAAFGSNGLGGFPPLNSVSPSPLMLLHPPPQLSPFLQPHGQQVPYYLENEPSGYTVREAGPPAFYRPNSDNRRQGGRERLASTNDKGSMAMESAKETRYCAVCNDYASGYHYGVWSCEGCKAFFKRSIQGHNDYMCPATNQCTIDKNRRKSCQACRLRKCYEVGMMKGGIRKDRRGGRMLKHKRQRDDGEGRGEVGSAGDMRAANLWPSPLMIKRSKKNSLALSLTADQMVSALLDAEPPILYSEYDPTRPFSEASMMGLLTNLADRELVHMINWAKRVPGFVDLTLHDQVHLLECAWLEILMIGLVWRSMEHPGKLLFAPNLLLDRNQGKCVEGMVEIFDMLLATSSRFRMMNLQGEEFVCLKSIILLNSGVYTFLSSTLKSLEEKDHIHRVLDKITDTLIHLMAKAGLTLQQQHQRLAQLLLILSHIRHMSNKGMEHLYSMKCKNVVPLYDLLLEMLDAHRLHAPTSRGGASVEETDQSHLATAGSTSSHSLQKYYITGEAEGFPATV

The target of test [5] is Nuclear receptor subfamily 1 group I member 2 (Homo sapiens) (UniProt O75469). Nature of the test: NVS_NR_hPXR: NovaScreen (NVS) Nuclear Receptor Binding Assay for human Pregnane X Receptor (PXR) (AID 2283365).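 Note: a drop in FRET signal versus DMSO baseline means the compound binds.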 In short, it runs like this: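 Human PXR protein, cell-free; compound added, incubated 2 h, TR-FRET read. Signal decrease vs DMSO = binding. Screened 25 uM duplicate, actives re-run as dilution series.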
Chain of Nuclear receptor subfamily 1 group I member 2 (Homo sapiens) (O75469 whole entry, looked up): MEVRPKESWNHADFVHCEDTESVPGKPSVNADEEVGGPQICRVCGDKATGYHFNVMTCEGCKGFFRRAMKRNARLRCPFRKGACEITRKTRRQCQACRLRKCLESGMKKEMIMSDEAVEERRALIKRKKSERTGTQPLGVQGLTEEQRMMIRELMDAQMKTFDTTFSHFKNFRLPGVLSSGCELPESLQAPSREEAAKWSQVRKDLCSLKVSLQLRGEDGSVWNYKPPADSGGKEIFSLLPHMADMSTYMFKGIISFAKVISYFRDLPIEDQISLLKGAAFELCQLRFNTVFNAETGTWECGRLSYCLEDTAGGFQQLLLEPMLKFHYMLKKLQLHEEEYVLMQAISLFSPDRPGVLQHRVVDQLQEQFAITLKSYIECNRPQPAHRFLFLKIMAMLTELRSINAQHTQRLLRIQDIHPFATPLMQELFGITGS

In test [6] the target is Estrogen receptor beta (Homo sapiens) (UniProt Q92731). Description: OT_ER_ERbERb_1440: Odyssey Thera (OT) 24-hour HEK293T Protein-Complementation Assay for Estrogen Receptor-beta/-beta Homodimer (AID 2283380).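 Note: fluorescence gain from ER beta LBD homodimer complementation read by laser scanning cytometry; scored as signal increase over DMSO baseline for both agonists and antagonists.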 The method in brief:
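HEK293T cells stably expressing human ER-beta LBD (aa 310-547) PCA homodimer pair, dosed 24 h; formaldehyde-fixed, Draq5-stained. Readout: increase in nuclear (agonist) or nuclear plus cytoplasmic (antagonist) fluorescence intensity versus DMSO, gain-of-signal fitting.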

For test [7], the target named is Estrogen receptor (Homo sapiens) (UniProt P03372). Nature of the test: OT_ERa_GFPERaERE_0480: Odyssey Thera (OT) 8-hour HeLa Transcription Induction Assay for Estrogen Receptor (AID 2283381; active = hit-call score of the fitted dose curve at least 0.9, where 1 is the maximum; inactive = score below 0.9). The method in brief: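 An 8 h HeLa transcription-induction format with a GFP reporter under ERE control, read by fluorescence microscopy; single endpoint fitted positively with DMSO as baseline.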

The target in test [8] is Bile acid receptor (Homo sapiens) (UniProt Q96RI1). Nature of the test: OT_FXR_FXRSRC1_0480: Odyssey Thera (OT) 8-hour HEK293T Protein-Complementation Assay for Farnesoid X receptor/SRC-1 Co-activator (AID 2283383). The method in brief: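 Readings were taken 8 h after dosing HEK293T cells in a split-reporter complementation format pairing FXR with SRC-1. Increased fluorescence relative to DMSO-treated wells defined activity.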
Chain of Bile acid receptor (Homo sapiens) (Q96RI1 whole entry, looked up): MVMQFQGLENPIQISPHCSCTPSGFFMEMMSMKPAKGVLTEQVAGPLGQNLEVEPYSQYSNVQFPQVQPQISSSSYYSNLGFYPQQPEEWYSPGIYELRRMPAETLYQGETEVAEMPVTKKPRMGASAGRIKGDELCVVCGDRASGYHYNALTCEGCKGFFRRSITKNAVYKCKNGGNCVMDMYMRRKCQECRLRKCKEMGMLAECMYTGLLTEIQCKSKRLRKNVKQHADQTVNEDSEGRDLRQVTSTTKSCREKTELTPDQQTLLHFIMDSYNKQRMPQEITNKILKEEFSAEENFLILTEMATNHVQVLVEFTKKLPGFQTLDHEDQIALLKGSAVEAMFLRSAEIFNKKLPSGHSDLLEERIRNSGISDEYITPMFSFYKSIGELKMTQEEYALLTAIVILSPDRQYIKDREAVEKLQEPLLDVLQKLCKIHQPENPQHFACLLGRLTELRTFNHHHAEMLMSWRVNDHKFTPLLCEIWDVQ

Test [9] shares this target. Nature of the test: OT_FXR_FXRSRC1_1440: Odyssey Thera (OT) 24-hour HEK293T Protein-Complementation Assay for Farnesoid X receptor/SRC-1 Co-activator (AID 2283384). The method in brief:
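Single endpoint, analysed for increased fluorescence against DMSO controls. HEK293T cells carrying FXR and SRC-1 linked to complementary reporter halves were exposed to chemicals for 24 h before reading.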

The target of test [10] is human Adenosine Transporter (Adot), SLC29A1 (gene 2030) (UniProt Q99808). Nature of the test: NVS_TR_hAdoT: NovaScreen (NVS) Transporter Assay for human Adenosine Transporter (Adot) (AID 2283368). In short, it runs like this: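 Binding displacement on U937 extracted protein, read 1 h post-dose by filtration and scintillation counting. Primary duplicate test at 25 uM, then singleton concentration series with 50 uM top; DMSO baseline.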

The subject of test [11] is guinea pig Dopamine Transporter (DAT), gene 100714898. Nature of the test: NVS_TR_gDAT: NovaScreen (NVS) Transporter Assay for guinea pig Dopamine Transporter (DAT) (AID 2283369).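 Note: active compounds lower bound radioligand signal relative to DMSO.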 In short, it runs like this:
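Scintillation counts of filter-retained radioligand report binding to guinea pig striatal membranes after 2 h. Activity scored as signal loss relative to DMSO, first at 25 uM in duplicate, then in concentration series to 50 uM.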

Test [12] has as its target human Serotonin Transporter (SERT), SLC6A4 (gene 6532) (UniProt P31645). Description: NVS_TR_hSERT: NovaScreen (NVS) Transporter Assay for human Serotonin Transporter (SERT) (AID 2283372). In short, it runs like this:
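Human platelet membrane preparation; displacement of radioligand from serotonin transporter measured after 1 h by filtration and scintillation counting. Single 25 uM duplicate screen, then concentration series for actives, with DMSO as negative baseline.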

Test [13] has as its system rat Norepinephrine Transporter (NET), gene 83511. Description: NVS_TR_rNET: NovaScreen (NVS) Transporter Assay for rat Norepinephrine Transporter (NET) (AID 2283373). In short, it runs like this:
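Competitive radioligand displacement at the rat NET using forebrain membrane preparations, 1 h incubation, filter-based scintillation readout. Primary testing in duplicate at a single 25 uM concentration; confirmed actives retested across concentrations.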

In test [14] the target is human Dopamine Transporter (DAT), SLC6A3 (gene 6531) (UniProt Q01959). Description: NVS_TR_hDAT: NovaScreen (NVS) Transporter Assay for human Dopamine Transporter (DAT) (AID 2283374).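 Note: activity means loss of bound radioligand signal relative to DMSO.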 The method in brief:
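Extracted human SLC6A3 protein incubated 1 h with radioligand and test chemical; bound fraction separated on filters and counted. Single 25 uM duplicate screen preceded concentration-response follow-up; positive and negative controls on every plate.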

In test [15] the target is rat Serotonin Transporter (SERT), Slc6a4 (gene 25553) (UniProt P31652). Description: NVS_TR_rSERT: NovaScreen (NVS) Transporter Assay for rat Serotonin Transporter (SERT) (AID 2283375). In short, it runs like this:
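Filtration-based radiodetection quantified loss of specific radioligand binding in rat forebrain membranes after 1 hour of chemical exposure, relative to DMSO. Chemicals were first tested in duplicate at 25 uM.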

Test [16] concerns the target Norway rat Vesicular Monoamine Transporter (VMAT2), neurotransmitter transporter, Slc18a2 (gene 25549) (UniProt Q01827). Description: NVS_TR_rVMAT2: NovaScreen (NVS) Transporter Assay for Norway rat Vesicular Monoamine Transporter (VMAT2), neurotransmitter transporter (AID 2283376).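 Note: actives lower the bound radioligand signal below the DMSO level.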 In short, it runs like this: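 Binding endpoint from rat forebrain tissue, cell-free; 1 h incubation; filtered radioligand counted; 25 uM duplicate primary then dose series; DMSO negative control.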

Test [17] addresses Retinoic acid receptor RXR-alpha (Homo sapiens) (UniProt P19793). Nature of the test: OT_NURR1_NURR1RXRa_0480: Odyssey Thera (OT) 8-hour HEK293T Protein Complementation Assay for Nurr1/retinoid X receptor (RXR) (AID 2283385). In short, it runs like this:
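Gain in fluorescent complementation signal over DMSO, measured 8 hours after chemical dosing of human kidney HEK293T cells, indicated enhanced Nurr1–RXRα association.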

In test [18] the target is rat Androgen Receptor (AR), Ar (gene 24208) (UniProt P15207). Nature of the test: NVS_NR_rAR: NovaScreen (NVS) Nuclear Receptor Binding Assay for rat Androgen Receptor (AR) (AID 2283366). The method in brief:
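Actives from a duplicate single-concentration (25 uM) primary run went on to concentration series. Displacement of radioligand was counted by filtration and scintillation, 18 h post-dose, using prostate extracts from testosterone-pretreated rats, with DMSO as baseline.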

Chain of Retinoic acid receptor RXR-alpha (Homo sapiens) (P19793 whole entry, looked up): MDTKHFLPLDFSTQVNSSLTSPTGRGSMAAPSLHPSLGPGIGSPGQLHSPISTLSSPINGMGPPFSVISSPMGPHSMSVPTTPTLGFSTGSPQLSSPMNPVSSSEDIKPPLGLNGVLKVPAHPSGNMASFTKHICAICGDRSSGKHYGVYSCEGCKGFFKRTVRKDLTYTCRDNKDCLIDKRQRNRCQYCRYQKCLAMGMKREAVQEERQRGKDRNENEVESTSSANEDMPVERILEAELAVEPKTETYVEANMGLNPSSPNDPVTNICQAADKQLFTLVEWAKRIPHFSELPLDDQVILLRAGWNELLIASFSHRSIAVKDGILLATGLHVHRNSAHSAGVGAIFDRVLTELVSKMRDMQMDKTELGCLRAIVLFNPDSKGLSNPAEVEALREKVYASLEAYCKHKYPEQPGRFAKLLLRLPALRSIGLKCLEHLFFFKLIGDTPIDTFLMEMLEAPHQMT
Chain of Glucocorticoid receptor (Homo sapiens) (P04150 whole entry, looked up): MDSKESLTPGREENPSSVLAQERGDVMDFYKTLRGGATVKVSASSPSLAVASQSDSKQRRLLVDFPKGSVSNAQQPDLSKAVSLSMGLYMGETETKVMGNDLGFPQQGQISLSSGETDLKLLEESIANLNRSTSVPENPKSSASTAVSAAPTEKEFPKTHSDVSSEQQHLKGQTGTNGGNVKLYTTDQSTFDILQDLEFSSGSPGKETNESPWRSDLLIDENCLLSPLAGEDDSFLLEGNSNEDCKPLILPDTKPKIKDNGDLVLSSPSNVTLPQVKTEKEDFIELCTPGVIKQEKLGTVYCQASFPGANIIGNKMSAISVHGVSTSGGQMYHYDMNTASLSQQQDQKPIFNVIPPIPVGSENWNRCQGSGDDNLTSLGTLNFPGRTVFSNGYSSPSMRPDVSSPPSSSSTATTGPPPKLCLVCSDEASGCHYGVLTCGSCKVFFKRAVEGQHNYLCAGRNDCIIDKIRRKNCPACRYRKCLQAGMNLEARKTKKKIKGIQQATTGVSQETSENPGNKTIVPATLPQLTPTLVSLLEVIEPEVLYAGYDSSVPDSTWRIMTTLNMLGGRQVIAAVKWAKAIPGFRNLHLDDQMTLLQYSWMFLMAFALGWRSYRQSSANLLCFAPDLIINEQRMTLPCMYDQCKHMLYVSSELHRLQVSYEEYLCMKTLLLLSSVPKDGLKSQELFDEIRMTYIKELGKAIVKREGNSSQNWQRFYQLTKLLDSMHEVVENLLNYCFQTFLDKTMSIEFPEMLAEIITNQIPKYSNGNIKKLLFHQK
Chain of Estrogen receptor beta (Homo sapiens) (Q92731 whole entry, looked up, the tested form may be a part): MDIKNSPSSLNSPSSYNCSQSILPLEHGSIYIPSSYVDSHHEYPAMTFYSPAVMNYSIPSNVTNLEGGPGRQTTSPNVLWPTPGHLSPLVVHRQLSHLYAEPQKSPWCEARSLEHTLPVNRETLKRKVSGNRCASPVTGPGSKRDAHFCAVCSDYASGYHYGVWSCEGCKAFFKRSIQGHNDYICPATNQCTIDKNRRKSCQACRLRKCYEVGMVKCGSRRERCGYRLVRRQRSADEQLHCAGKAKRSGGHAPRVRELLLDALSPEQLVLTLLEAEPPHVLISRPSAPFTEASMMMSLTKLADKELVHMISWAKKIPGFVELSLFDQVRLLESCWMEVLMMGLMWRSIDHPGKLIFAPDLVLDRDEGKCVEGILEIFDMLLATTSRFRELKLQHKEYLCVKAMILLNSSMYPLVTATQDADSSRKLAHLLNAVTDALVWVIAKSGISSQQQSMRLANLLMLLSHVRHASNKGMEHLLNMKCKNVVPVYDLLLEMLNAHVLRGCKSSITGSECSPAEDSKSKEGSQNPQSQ
Chain of human Norepinephrine Transporter (NET), SLC6A2 (gene 6530) (P23975 whole entry, looked up): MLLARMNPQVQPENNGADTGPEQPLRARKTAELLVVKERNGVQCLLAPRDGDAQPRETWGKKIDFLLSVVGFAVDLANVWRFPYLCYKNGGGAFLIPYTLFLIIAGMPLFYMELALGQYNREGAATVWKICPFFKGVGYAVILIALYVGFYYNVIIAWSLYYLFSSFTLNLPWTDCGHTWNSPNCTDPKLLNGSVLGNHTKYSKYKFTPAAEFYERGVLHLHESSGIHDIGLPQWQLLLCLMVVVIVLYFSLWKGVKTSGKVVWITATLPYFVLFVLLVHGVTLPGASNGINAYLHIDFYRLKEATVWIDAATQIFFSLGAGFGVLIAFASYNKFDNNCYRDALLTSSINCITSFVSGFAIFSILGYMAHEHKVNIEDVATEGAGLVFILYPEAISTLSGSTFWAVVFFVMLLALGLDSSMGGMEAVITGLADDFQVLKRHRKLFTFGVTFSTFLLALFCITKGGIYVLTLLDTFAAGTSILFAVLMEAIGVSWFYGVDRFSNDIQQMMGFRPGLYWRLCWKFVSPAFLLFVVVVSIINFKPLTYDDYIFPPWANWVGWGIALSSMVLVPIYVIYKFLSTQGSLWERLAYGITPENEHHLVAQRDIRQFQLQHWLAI
Chain of human Dopamine Transporter (DAT), SLC6A3 (gene 6531) (Q01959 whole entry, looked up): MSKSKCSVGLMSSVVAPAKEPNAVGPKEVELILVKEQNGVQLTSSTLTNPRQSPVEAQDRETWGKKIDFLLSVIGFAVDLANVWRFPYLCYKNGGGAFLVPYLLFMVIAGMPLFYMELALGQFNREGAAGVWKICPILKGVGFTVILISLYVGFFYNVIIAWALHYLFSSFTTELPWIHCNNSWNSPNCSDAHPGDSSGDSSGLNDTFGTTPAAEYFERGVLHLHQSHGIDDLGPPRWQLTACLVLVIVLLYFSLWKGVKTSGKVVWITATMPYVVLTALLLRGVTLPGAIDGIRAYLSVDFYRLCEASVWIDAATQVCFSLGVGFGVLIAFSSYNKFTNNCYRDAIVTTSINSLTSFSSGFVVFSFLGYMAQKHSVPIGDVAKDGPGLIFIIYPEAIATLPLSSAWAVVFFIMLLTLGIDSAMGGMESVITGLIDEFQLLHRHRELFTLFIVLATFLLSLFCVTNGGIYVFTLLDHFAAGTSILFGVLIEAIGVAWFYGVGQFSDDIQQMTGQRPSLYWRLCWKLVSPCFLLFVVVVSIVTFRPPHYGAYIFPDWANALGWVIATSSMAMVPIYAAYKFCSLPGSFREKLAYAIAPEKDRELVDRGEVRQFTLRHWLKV

As for `CC(C)(OO)c1ccccc1`, the result in test [1], in test [2], in test [3] and in [4] was inactive.

Broadly, the AC50 is the concentration giving half of the maximal activity seen. For `Clc1ccc(C2(Cn3cncn3)CC(Br)CO2)c(Cl)c1` (centres undefined), the results for the AC50 in test [1] and in [5] were 6.23 µM (active) and 19.8 µM (active), respectively. Besides, the compound was classed as inactive in test [2], in test [6], in [7], in [4], in [8] and in test [9].

Consider `C=C(C)C(=O)[O][Sn]([CH2]CCC)([CH2]CCC)[CH2]CCC`, for which the AC50 in [1] is 1.15 µM (active); in test [10], 36.7 µM (active); in test [11], 19.9 µM (active); in test [2], 1.62 µM (active); in test [12], 8.9 µM (active); in test [13], 25 µM (active). For the same compound, the AC50 is 2.82 µM (active) in test [14]; 4.15 µM (active) in test [15]; 4.76 µM (active) in test [16]; 0.376 µM (active) in test [3]; 0.772 µM (active) in test [4]. For the same compound, the result in test [5], in test [6], in test [7] and in test [9] was inactive.

Consider `Cn1sc(Cl)cc1=O`, for which the compound was classed as inactive in test [1], in [14], in test [6], in test [7], in [4] and in [8]. Besides, the result in test [9] and in test [17] was inactive. The AC50 in [3] is 1.59 µM (active).

As for `NNC(=S)NN`, the result in test [5], in test [6], in [7] and in test [4] was inactive.

On to `COP(=O)(OC)O/C(=C\Cl)c1cc(Cl)c(Cl)cc1Cl`, for which, in [5], the AC50 is 25 µM (active). The call in test [2], in [4], in [8] and in test [9] was inactive.

As for `C=CC#N`, the compound was called inactive in [5], in [2], in test [6] and in test [17].

For `Fc1ccc(C2(Cn3cncn3)OC2c2ccccc2Cl)cc1` (centres undefined), the compound was called inactive in test [5], in test [4], in test [8] and in test [17]. Further, the AC50 in test [6] was 19.2 µM (active); in test [9], 18.9 µM (active).

As for `C[C@H]1CCCC(=O)CCC/C=C/c2cc(O)cc(O)c2C(=O)O1`, the AC50 in test [5] is 0.969 µM (active); in test [2] it was 2.15 µM (active); in test [6] it was 0.0449 µM (active); in test [7], 0.103 µM (active); in test [4], 0.0915 µM (active).

As to `N#CCCO`, the call in test [18] was inactive.

Turning to `CC1(C)Cc2cccc(O)c2O1`, the compound was called inactive in test [5], in [6] and in [4].

As to `Clc1ccc(COC(Cn2ccnc2)c2ccc(Cl)cc2Cl)cc1` (centres undefined), the half-maximal activity concentration (AC50) in test [1] is 2.3 µM (active); in [5], 9.83 µM (active); in test [18], 6.9 µM (active); in test [17] it was 11.2 µM (active). For the same compound, the compound was called inactive in [6] and in [4].

Take `Cc1ccccc1N`: the compound was classed as inactive in test [5] and in test [17].

Consider `C1CCC(NC2CCCCC2)CC1`, for which the outcome in [5] and in test [4] was inactive.
